From PubChem BioAssay (Tox21)
Records with an inconclusive call do not appear. Unmarked numbers belong to inactive results. Calls of active or inactive are those of the source. Calls follow the shape of the full dose curve.

Experiment: qHTS assay for small molecule agonists of the p53 signaling pathway - cell viability (AID 651633); also: nearly all actives have a fitted effect of over 30% in size;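 as to activity change, negative = cytotoxicity: p53RE-bla HCT reporter cells with a stable beta-lactamase p53 reporter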
Conditions: p53RE-bla HCT-116 viability, ATP luminescence, 16 h; series mostly up to 83.3 µM; activity change, negative = cytotoxicity: at the top concentration
From the text: National Center for Advancing Translational Sciences [NCATS]
NIH Chemical Genomics Center [NCGC]
U.S. Environmental Protection Agency [EPA]
National Institutes of Environmental Health Sciences [NIEHS]
National Toxicology Program [NTP]
U.S. Food and Drug Administration [FDA]
p53, a tumor suppressor protein, is activated following cellular insult, including DNA damage and other cellular stresses. The activation of p53 regulates cell fate by inducing DNA repair, cell cycle arrest, apoptosis, or cellular senescence. The activation of p53, therefore, is a good indicator of DNA damage and other cellular stresses. […] The activation of the reporter gene under culture conditions can be detected by fluorescence intensity. This cell line was used to screen the Tox21 compound library in a 1536-well plate format and to identify agonists that activate the p53 signaling pathway.
Tox21 Assay Protocol Summary:
The p53RE-bla cells were dispensed at 4,000 cells/5 ul/well in 1536-well black wall/clear bottom plates using a Multidrop dispenser. After the assay plates were incubated at a 37 C/5% CO2 incubator for 5 hours, 23 nL of compounds dissolved in DMSO, positive controls or DMSO only was transferred to the assay plate by a pin tool. The plates were incubated at 37 C for 16 hours. After 1 uL of LiveBLAzerTM B/G FRET substrate was added using a Flying Reagent Dispenser, the plates were incubated at room temperature for 2 hours, and fluorescence intensity was measured by an Envision plate reader.
For cell viability readout that measures cytotoxicity, 4 ul/well of CellTiter-Glo reagent was added into the assay plates using a Flying Reagent Dispenser. After 30 min incubation at room temperature, the luminescence intensity in the plates was measured using a ViewLux plate reader.
% is scaled to controls: 0 for no effect and ±100 for the full control effect; potency is read from the fitted curve at half-maximal effect.

Compound	activity change, negative = cytotoxicity	Potency
OCCBr	-2.46%	
O=C(NCO)NCO	-10.4% [at 95.3 µM]	
CCS(=O)(=O)CCSP(=O)(OC)OC	14.6%	
CC(C)CC#N	8.46% [at 95.3 µM]	
CNCC(=O)c1ccc(O)c(O)c1	5.59%	
CNC(=O)Oc1c(C(C)(C)C)cc(C)cc1C(C)(C)C	-12.6%	
CC(Oc1ccc(Oc2ncc(C(F)(F)F)cc2Cl)cc1)C(=O)O (stereo not given)	-6.02%	
O=C(CCN1CC1)OCC(CO)(COC(=O)CCN1CC1)COC(=O)CCN1CC1	10.9%	
CCOP(=S)(OCC)Oc1nc(Cl)n(C(C)C)n1	21.8%	
O=CNC(N1CCN(C(NC=O)C(Cl)(Cl)Cl)CC1)C(Cl)(Cl)Cl (stereo not given)	4.22%	
CCCCCCBr	-9.45% [at 95.3 µM]	
C=CCC1=C(C)[C@@H](OC(=O)[C@@H]2[C@@H](C=C(C)C)C2(C)C)CC1=O		61.1 µM (active)
N#CCBr	19.3% [at 95.3 µM]	
CC(C=O)Cc1ccc2c(c1)OCO2 (stereo not given)	1.64%	
O=[N+]([O-])c1cccc(O)c1	-2.64% [at 95.3 µM]	
Nc1ccccc1Cl	11.6%	
Nc1cc2c3c(c1)C(c1ccccc1)=N[C@@H](NC(=O)c1cccnc1)C(=O)N3CC2	24.4%	
CCOP(=S)(Oc1cnc(C(C)(C)C)nc1)OC(C)C (stereo not given)	-13.1%	
N#Cc1c(Cl)cccc1Cl	19.5%	
CC(C)CP(=S)(S)CC(C)C	20.1%	

Compound	activity change, negative = cytotoxicity	Potency
O=C(O)c1ccc2[nH]cc(CCCCN3CC=C(c4ccccc4)CC3)c2c1	10.2%	
CCc1cc2c(s1)-n1c(C)nnc1CN=C2c1ccccc1Cl	-6.72%	
CC(=O)C(Cl)Cl	-10.1% [at 95.3 µM]	
CNC(=O)O/N=C(\C)SC	21.6%	
CCOP(=O)(N=C1SCCS1)OCC	4.98%	
O=NN1CCN(N=O)CC1	-20.7%	
[As]#[In]	6.13%	
CCCCOC(=O)c1ccccc1C(=O)O	17.7%	
CC1=NNC(=O)N(/N=C/c2cccnc2)C1	11.6%	
COc1ncc(F)c2nc(S(=O)(=O)Nc3c(F)cccc3F)nn12	5.6%	
c1cc2c(c(N3CCNCC3)c1)OCCO2	25.8%	
O=c1oc2ccccc2c(O)c1C1CCCc2ccccc21 (stereo not given)	-1.17%	
COc1cccc2c1cc([N+](=O)[O-])c1c(C(=O)O)cc3c(c12)OCO3	11.6%	
O=[N+]([O-])c1cc(Cl)c(Cl)c(Cl)c1	12.2%	
CCN(CC)C(C)C(=O)c1ccccc1 (stereo not given)	17.2%	
CCCCC(=O)Cl	11.1% [at 95.3 µM]	
CCC(=O)c1ccccc1	8.45%	
O=C(O)C(Br)CBr (stereo not given)	-9.84% [at 95.3 µM]	
CN1CCN(C(=O)O[C@H]2c3nccnc3C(=O)N2c2ccc(Cl)cn2)CC1	20.6%	
Cc1ncc(CNC(=O)N(CCCl)N=O)c(N)n1	10.1%	
